VLA-4 inh = inhibition in a human VLA-4 binding assay; P13612; VLA-4 expressing cells, ligand binding flow cytometry; inhibition, % (about 7 µM as worked out from the volumes in the protocol); 330,000 tested, 0.2% active; AID 2557; in the data active = inhibition above about 50%
Target sequence (P13612 whole entry, looked up): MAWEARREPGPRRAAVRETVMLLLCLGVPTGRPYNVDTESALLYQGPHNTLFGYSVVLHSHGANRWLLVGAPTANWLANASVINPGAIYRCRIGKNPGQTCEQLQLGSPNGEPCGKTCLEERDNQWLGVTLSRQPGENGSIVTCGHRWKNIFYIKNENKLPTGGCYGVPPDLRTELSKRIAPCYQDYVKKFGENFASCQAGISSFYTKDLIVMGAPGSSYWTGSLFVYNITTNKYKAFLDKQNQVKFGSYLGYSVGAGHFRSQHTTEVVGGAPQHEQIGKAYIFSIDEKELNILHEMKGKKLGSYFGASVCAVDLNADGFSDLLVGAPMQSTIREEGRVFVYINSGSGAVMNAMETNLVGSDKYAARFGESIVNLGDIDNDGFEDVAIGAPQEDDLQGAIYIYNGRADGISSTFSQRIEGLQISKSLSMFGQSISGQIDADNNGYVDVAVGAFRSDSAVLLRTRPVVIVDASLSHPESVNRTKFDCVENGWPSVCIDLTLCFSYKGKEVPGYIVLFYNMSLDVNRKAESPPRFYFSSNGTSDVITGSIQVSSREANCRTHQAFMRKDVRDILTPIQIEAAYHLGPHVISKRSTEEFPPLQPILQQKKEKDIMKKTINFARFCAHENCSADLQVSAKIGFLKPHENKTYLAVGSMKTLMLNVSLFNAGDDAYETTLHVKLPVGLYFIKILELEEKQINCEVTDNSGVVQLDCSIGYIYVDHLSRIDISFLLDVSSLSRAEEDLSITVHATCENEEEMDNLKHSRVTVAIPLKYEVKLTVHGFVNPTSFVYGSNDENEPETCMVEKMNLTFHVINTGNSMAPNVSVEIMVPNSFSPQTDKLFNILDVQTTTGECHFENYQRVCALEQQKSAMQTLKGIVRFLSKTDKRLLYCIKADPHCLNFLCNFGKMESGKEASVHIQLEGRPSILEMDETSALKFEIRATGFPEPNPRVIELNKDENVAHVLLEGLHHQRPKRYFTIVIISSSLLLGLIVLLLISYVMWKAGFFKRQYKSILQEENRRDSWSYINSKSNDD
SKN-1 inh = C. elegans SKN-1 inhibition | C. elegans VP596 Pgst-4::GFP/RFP ratio, acrylamide-induced, 24 h | inhibition, % at 21.8 µM | 360,000 tested, 0.49% active | AID 624304;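 active = interference check ratio from 0.5 to 1.5 plus GFP to RFP signal ratio inhibition reaching or exceeding a fixed threshold, cut at about 30% in these data, passing the limit was not always enough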
CR mimetic SO = lowers age-related superoxide in aged yeast cells | 330,000 tested, 0.18% active | S. cerevisiae aged cells, superoxide DHE fluorescence; active compounds read low | superoxide response (% of plate mean), % at 10 µM | AID 2690;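 active = superoxide response under a set limit, about three screen SD below normal, cut at about 65% in these data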;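 also: yeast aged for seven days with compound at 30 °C before DHE staining; 100% = average MFI of all compound-treated wells on the plate with controls excluded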
Platelet DG rel = modulates dense granule release in human platelets; AID 1663; inhibition, %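 (compounds screened at 7.5 µM in platelet-rich plasma)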; human platelet-rich plasma, SFLLRN dense granule ATP release, luminescence; 300,000 tested, 0.22% active;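 active = mean replicate score, as percent of positive control, at or above 50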
ABCB6 inh MLPCN = human ABCB6 transporter inhibition. fluorescence ratio to DMSO, % at 10 µM. AID 602162. K562-ABCB6 porphyrin accumulation, flow cytometry, 1 h; active compounds read low. Q9NP58. 360,000 tested, 0.19% active;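 active = fluorescence ratio to DMSO below 75%, the collection mean minus 3 SD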;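 also: signal is porphyrin accumulated inside mitochondria; 100% equals median channel fluorescence of DMSO control wells; lower ratio means ABCB6 inhibition with less porphyrin fluorescence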
VLA-4 allo CP = human VLA-4 allosteric modulation in cherry picked compounds | U937 cells, HUTS-21 LIBS mAb binding, flow cytometry; LDV ligand present at threefold Kd | AID 2813 | shares compounds with VLA-4 inh | 1,300 tested, 2% active | inhibition, % at 6.7 µM; in the data active = inhibition above about 40%;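 also: 0% = ligand without compound and 100% = no ligand background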
The depositor's hits bear a star; · = no result given. In the library only some 1.2% were active in any assay of this set; here they are far more common.

SMILES	VLA-4 inh	SKN-1 inh	CR mimetic SO	Platelet DG rel	ABCB6 inh MLPCN	VLA-4 allo CP
Cc1ccccc1NS(=O)(=O)c1ccc2c(c1)CCC(=O)N2	·	-11	·	·	107	·
COc1ccc(-c2sc3cc4c(cc3c2-c2ccc(OCCN3CCOCC3)cc2)OCO4)cc1	26	-4	108	·	95	15
Cc1cc(C)n(CC(O)CN2C(=O)NC(C)(C)C2=O)n1 (stereo unspecified)	54*	1	83	9	95	2
COc1cccc(CN2CCC2(C)C(=O)Nc2ccc(C)c(O)c2)c1F (stereo unspecified)	·	-12	·	·	89	·
O=C(NCc1ccccc1Cl)c1csc([C@@H]2C[C@H](O)[C@@H](CO)O2)n1	·	-6	·	·	100	·
Cn1cccc1C(=O)NC(=O)COC(=O)c1ccccc1O	55*	-7	124	15	99	3
CC(CCc1ccco1)NC(=O)Cn1ncc2c1-c1ccccc1OC2 (stereo unspecified)	57*	-25	106	19	103	4
OCc1cccc(-c2csc(C(O)c3ccco3)n2)c1 (stereo unspecified)	·	-9	·	·	103	·
Cc1ccc(N=c2c([N+](=O)[O-])nn(-c3ccccc3)n2O)c(C)c1	1	-7	113	8	100	·
O=C(CSc1nnc(-c2ccccc2O)o1)Oc1ccc(Br)cc1	8	12	95	-17	101	·
CCCC(=O)Nc1ccc(C(=O)Nc2nc(CC(=O)OCC)cs2)cc1	56*	-2	97	7	97	2
CSCCC(C(=O)NCc1ccccc1)n1c(-c2ccc3c(c2)CCO3)nc2ccccc21 (stereo unspecified)	·	10	·	·	·	·
CC(=O)Nc1cccc(-c2csc(C(O)c3ccc(F)cc3)n2)c1 (stereo unspecified)	·	9	·	·	96	·
COC(=O)c1ccc(/C=N/n2c(C)nc3ccccc3c2=O)cc1	41	7	105	5	92	-4
COC(=O)[C@]12CCCCC=C1N(CCc1ccc(OC)c(OC)c1)C(=O)[C@H](CC(=O)NCCCCc1ccccc1)C2	·	2	·	·	·	·
Cc1cc(/C=C2/NC(=O)N(c3ccccc3)C2=O)c(C)n1-c1cccnc1	43	12	109	4	142	-11
O=C(NCc1ccccc1)C(c1ccccc1)n1c(C2CC2)nc2ccccc21 (stereo unspecified)	·	6	·	·	·	·
CC1(C(=O)Nc2cccc(C#N)c2)CCN1C(=O)c1ccccc1CCc1ccccc1 (stereo unspecified)	·	29	·	·	96	·
COc1cccc(-n2c(Cc3cc(=O)[nH]c(=O)[nH]3)nnc2SCC(=O)N2CCCCC2)c1	9	-3	101	13	99	-1
Cc1ccc(-n2c(CSc3nc(C)cc(C)n3)nnc2SCC(=O)N2CCCC2)cc1	50*	25	99	-2	96	-4
COc1cc(-c2nnc(NC(=O)c3ccc(S(=O)(=O)N4CCOCC4)cc3)o2)cc(OC)c1OC	9	·	94	3	·	·
COc1ccc(-c2ccc(=O)n(Cc3ccccc3)n2)cc1	12	-22	115	7	97	·
O=C(c1ccc2nccnc2c1)N1CCN(c2cccc(C(F)(F)F)c2)CC1	1	-5	77	·	95	·
Cc1cc(C)n(-c2nc(C)nc(N)n2)n1	1	6	115	-4	94	-4
CCc1nc2oc3ccccc3c(=O)c2c(=O)n1-c1ccc(C)cc1	4	28	116	-4	105	·
CC1(c2ccncc2)Nc2ccccc2-c2nc3ccccc3n21 (stereo unspecified)	51*	-5	98	-2	93	-1
COc1ccc(CN2C(=O)c3ccccc3C2c2nnnn2-c2ccc3c(c2)OCCO3)cc1OC (stereo unspecified)	·	3	·	·	101	·
CC1CC(C)CN(C(=O)c2ccncc2)C1 (stereo unspecified)	3	32	97	-5	102	·
COc1cccc(/C=N/Nc2ncnc(N)c2[N+](=O)[O-])c1OC	3	15	90	32	101	·
CCOC(=O)c1ccc(NC(=O)CN(c2ccc(C)cc2)S(=O)(=O)c2c(C)nn(C)c2C)cc1	15	3	99	1	97	8
